The source of these data is ChEMBL document CHEMBL2218924, “A broad activity screen in support of a chemogenomic map for kinase signalling research and drug discovery” (Biochem J, 2013).

Test [1] has as its target T1, Testis-specific serine/threonine-protein kinase 1 (Homo sapiens) (UniProt Q9BXA7).
T1 sequence (whole entry): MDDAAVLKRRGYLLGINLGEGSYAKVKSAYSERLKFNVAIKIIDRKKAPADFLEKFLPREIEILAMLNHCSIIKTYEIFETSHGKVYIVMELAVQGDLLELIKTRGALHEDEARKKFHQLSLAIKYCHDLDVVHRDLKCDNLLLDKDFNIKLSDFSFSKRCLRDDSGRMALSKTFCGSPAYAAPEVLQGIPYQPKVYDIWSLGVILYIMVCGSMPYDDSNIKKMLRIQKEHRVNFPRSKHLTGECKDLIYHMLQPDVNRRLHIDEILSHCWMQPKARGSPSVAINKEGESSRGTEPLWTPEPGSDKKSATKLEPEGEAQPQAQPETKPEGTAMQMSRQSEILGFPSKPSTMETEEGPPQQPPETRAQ
The following applies: at 1 µM.

The target of test [2] is T1, Testis-specific serine/threonine-protein kinase 1 (Homo sapiens). The following applies: at 10 µM.
Test [3] concerns the target T2, Testis-specific serine/threonine-protein kinase 2 (Homo sapiens) (UniProt Q96PF2).
T2 sequence (whole entry): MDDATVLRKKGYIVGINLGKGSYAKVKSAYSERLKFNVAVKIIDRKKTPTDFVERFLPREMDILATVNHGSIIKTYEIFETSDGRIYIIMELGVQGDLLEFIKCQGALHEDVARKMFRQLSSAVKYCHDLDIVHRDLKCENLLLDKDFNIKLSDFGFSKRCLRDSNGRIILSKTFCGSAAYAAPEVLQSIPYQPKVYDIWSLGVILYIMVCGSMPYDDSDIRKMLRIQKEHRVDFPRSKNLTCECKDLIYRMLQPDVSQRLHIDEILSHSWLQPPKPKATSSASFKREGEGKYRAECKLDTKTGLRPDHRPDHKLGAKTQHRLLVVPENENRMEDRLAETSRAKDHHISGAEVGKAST
The following applies: at 10 µM.

Test [4] addresses T3, Tyrosine-protein kinase Tec (Homo sapiens) (UniProt P42680).
T3 sequence (whole entry): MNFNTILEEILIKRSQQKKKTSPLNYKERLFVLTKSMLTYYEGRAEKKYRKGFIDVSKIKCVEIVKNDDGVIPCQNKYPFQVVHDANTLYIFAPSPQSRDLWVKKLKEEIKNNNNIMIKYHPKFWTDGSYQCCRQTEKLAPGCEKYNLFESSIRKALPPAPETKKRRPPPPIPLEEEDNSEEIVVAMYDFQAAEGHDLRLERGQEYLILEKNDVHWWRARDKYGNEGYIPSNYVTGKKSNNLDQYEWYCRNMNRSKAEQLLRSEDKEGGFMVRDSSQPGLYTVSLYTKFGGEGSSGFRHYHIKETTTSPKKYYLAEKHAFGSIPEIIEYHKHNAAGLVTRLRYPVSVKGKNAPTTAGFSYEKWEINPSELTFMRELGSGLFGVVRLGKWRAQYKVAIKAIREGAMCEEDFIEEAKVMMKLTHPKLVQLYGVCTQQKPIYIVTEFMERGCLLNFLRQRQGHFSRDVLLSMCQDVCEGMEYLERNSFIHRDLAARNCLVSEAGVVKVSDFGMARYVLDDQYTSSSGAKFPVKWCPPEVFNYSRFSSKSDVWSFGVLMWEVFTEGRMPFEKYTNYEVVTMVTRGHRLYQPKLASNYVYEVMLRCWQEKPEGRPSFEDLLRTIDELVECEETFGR
The following applies: at 1 µM.

In test [5] the target is T3, Tyrosine-protein kinase Tec (Homo sapiens). As to conditions: at 10 µM.
For test [6], the target named is Angiopoietin-1 receptor (Homo sapiens) (UniProt Q02763). The following applies: at 10 µM.
For test [7], the target named is High affinity nerve growth factor receptor (Homo sapiens) (UniProt P04629). The following applies: at 1 µM.
For test [8] the target is unchanged. The following applies: at 10 µM.
The target in test [9] is BDNF/NT-3 growth factors receptor (Homo sapiens) (UniProt Q16620). As to conditions: at 1 µM.
For test [10] the target is unchanged. The following applies: at 10 µM.
Test [11] has as its target T4, Tyrosine-protein kinase TXK (Homo sapiens) (UniProt P42681).
T4 sequence (whole entry): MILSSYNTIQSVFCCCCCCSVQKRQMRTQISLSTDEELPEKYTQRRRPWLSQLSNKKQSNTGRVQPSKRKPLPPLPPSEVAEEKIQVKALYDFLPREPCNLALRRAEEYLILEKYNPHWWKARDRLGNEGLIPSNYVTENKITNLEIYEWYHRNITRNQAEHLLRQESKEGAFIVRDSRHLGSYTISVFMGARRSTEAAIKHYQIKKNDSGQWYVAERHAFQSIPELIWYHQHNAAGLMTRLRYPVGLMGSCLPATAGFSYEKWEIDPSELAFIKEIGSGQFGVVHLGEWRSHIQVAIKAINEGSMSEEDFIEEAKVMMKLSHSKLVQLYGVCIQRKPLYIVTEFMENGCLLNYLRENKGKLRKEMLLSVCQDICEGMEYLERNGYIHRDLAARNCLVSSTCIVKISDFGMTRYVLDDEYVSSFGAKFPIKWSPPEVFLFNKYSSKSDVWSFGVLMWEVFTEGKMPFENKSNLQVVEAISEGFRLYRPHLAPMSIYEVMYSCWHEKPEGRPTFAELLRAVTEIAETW
The following applies: at 1 µM.

The target of test [12] is T4, Tyrosine-protein kinase TXK (Homo sapiens). The following applies: at 10 µM.
The target in test [13] is T5, Serine/threonine-protein kinase ULK2 (Homo sapiens) (UniProt Q8IYT8).
T5 sequence (whole entry): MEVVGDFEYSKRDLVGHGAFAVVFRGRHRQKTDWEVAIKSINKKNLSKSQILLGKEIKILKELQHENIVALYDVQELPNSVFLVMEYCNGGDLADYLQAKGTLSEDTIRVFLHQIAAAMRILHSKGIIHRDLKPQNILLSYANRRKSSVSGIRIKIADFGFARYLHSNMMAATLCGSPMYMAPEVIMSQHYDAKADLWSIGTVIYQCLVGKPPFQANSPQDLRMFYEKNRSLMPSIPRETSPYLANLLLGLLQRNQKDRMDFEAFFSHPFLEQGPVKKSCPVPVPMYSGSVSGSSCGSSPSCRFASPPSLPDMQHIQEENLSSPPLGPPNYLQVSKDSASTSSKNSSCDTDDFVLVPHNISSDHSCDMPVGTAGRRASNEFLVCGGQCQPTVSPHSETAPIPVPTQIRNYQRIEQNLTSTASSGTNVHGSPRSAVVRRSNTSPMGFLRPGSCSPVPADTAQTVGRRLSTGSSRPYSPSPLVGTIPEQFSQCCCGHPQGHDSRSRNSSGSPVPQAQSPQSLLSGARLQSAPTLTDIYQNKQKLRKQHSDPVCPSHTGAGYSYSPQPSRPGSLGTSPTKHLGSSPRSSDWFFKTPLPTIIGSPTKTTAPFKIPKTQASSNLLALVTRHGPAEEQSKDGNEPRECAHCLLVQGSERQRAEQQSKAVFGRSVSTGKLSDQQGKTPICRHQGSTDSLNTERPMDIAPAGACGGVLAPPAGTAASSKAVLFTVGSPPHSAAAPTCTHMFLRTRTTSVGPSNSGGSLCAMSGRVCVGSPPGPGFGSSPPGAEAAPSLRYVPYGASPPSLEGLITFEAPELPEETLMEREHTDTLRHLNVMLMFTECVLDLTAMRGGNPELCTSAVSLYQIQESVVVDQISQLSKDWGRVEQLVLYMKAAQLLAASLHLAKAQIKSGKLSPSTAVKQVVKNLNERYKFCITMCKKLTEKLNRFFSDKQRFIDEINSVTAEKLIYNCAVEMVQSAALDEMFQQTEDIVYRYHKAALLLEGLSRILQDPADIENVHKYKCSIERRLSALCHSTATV
The following applies: at 1 µM.

For test [14], the target named is T6, Serine/threonine-protein kinase ULK3 (Homo sapiens) (UniProt Q6PHR2).
T6 sequence (whole entry): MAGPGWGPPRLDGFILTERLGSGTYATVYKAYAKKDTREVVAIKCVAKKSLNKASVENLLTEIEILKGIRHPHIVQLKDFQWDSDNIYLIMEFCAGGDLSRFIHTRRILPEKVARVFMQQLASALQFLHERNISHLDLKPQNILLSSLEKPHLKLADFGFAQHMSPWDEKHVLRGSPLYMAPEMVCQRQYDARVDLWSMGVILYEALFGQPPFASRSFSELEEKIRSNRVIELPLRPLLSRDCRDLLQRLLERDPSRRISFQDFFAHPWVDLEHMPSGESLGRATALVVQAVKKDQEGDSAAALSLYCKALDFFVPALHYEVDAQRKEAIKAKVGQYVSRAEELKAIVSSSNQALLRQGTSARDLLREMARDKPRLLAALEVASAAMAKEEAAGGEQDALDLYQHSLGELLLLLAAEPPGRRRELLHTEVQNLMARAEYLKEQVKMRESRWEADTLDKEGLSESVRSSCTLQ
The following applies: at 1 µM.

For test [15], the target named is T6, Serine/threonine-protein kinase ULK3 (Homo sapiens). The following applies: at 10 µM.
Test [16] addresses Serine/threonine-protein kinase VRK2 (Homo sapiens) (UniProt Q86Y07). The following applies: at 10 µM.
The target in test [17] is Angiopoietin-1 receptor (Homo sapiens) (UniProt Q02763). As to conditions: at 1 µM.
Test [18] has as its target Serine/threonine-protein kinase VRK2 (Homo sapiens) (UniProt Q86Y07). As to conditions: at 1 µM.
The target in test [19] is Serine/threonine-protein kinase WNK2 (Homo sapiens) (UniProt Q9Y3S1). The following applies: at 1 µM.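 Also: residual WNK2 kinase activity expressed as percent of uninhibited control, assayed in MOPS buffer at pH 7.0 containing EDTA.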
The target of test [20] is T5, Serine/threonine-protein kinase ULK2 (Homo sapiens). The following applies: at 10 µM.

Chain of High affinity nerve growth factor receptor (Homo sapiens) (P04629 33-796 limits assumed): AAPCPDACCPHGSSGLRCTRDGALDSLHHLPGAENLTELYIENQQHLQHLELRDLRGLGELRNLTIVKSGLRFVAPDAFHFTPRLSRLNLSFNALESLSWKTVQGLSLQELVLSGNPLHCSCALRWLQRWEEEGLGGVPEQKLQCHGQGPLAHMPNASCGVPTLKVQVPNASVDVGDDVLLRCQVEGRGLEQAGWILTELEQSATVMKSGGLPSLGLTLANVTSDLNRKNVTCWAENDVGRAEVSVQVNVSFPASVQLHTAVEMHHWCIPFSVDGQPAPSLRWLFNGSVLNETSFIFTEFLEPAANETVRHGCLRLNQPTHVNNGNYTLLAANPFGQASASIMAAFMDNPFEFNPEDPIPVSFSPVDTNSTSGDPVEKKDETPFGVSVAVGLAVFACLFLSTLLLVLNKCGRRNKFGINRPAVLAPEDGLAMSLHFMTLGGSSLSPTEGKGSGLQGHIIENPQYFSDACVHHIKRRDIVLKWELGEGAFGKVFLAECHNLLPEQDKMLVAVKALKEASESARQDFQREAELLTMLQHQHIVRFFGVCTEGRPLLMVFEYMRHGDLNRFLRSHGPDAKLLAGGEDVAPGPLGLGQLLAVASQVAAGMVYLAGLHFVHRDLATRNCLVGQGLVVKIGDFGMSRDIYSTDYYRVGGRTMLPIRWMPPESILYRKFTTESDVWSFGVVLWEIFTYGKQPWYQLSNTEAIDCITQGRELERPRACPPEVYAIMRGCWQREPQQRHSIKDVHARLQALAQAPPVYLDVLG
Chain of Angiopoietin-1 receptor (Homo sapiens) (Q02763 whole entry): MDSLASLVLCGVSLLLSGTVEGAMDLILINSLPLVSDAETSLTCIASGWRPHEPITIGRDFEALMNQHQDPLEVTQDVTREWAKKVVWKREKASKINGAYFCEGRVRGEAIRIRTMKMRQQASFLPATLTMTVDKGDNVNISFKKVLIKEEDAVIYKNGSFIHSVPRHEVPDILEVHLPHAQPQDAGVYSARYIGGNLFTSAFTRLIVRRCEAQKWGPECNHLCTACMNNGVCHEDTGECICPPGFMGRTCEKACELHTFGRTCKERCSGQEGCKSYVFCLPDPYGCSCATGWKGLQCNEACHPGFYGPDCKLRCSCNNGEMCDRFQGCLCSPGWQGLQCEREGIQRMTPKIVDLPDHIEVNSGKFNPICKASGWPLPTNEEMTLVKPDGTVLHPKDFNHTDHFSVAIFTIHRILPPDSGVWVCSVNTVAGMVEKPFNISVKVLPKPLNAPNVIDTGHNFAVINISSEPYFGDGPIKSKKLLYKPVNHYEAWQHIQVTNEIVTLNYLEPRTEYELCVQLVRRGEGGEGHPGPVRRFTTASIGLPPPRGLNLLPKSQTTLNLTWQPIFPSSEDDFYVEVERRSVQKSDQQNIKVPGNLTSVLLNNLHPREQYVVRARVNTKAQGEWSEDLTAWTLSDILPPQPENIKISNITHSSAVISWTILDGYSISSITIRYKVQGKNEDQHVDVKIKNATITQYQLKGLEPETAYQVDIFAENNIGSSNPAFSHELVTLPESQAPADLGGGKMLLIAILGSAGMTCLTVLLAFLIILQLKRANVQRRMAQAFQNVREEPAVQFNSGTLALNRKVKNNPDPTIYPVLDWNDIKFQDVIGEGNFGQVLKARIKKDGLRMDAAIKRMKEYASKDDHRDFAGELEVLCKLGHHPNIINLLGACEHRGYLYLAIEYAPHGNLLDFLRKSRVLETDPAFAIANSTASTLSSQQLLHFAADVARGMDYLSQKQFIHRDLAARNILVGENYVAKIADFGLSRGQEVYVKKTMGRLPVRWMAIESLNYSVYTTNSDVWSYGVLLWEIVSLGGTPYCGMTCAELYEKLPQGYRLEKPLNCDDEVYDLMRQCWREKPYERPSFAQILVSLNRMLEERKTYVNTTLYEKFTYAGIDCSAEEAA
Chain of Serine/threonine-protein kinase WNK2 (Homo sapiens) (Q9Y3S1 whole entry): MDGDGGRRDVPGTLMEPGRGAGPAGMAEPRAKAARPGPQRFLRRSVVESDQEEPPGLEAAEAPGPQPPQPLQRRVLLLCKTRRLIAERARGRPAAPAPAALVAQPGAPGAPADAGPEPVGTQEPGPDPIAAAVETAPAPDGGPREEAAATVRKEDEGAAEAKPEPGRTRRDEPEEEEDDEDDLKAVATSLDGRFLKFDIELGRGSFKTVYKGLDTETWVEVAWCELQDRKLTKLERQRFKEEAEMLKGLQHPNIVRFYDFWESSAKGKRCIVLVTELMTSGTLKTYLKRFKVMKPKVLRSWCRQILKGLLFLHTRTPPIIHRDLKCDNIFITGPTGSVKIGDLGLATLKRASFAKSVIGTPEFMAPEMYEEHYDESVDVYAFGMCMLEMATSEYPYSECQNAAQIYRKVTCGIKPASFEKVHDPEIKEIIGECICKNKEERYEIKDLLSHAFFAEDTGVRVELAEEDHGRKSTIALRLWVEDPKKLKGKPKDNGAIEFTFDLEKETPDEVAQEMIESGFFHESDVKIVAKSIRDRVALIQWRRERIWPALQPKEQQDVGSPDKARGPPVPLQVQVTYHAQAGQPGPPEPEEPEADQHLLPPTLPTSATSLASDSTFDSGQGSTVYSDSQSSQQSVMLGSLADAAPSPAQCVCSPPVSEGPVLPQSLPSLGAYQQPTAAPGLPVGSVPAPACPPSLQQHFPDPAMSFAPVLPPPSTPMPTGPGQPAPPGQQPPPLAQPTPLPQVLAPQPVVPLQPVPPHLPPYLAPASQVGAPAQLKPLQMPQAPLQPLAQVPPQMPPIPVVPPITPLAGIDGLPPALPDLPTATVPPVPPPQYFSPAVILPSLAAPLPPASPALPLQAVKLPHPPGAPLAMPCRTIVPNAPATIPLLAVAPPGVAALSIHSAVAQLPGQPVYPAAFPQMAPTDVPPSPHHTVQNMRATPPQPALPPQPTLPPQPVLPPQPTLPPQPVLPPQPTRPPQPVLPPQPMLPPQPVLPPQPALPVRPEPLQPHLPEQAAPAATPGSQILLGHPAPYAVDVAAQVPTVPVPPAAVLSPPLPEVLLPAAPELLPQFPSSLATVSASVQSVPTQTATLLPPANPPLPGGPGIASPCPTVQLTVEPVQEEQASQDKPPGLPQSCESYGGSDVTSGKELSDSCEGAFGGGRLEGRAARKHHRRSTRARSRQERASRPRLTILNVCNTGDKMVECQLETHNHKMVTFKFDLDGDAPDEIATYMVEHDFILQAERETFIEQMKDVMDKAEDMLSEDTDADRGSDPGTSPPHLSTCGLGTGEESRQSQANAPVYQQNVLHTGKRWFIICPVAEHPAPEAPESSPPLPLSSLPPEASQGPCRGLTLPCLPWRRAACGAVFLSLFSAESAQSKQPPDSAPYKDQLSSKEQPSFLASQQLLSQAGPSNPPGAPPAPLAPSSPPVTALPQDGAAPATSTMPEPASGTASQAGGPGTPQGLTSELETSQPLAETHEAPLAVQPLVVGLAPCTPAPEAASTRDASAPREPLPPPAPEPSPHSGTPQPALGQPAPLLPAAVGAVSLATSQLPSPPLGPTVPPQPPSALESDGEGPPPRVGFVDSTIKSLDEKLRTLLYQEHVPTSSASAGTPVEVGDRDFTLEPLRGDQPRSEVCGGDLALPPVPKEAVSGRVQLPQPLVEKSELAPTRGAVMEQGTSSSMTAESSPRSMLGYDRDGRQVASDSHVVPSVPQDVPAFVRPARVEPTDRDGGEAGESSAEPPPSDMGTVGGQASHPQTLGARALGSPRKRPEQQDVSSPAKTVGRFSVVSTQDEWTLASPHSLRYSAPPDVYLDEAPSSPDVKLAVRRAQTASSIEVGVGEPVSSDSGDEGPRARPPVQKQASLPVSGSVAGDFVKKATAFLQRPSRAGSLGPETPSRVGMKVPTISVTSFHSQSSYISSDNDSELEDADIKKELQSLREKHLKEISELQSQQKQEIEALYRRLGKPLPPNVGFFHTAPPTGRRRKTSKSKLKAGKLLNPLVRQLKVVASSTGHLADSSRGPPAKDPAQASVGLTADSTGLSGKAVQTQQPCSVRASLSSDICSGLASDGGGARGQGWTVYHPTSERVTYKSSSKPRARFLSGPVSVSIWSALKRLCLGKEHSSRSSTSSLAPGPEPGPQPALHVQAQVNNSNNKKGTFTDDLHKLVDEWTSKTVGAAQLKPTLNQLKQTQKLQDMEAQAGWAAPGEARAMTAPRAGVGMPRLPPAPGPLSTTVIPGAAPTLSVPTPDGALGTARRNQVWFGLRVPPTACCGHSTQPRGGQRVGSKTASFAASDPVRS
Chain of BDNF/NT-3 growth factors receptor (Homo sapiens) (Q16620 32-822 limits assumed): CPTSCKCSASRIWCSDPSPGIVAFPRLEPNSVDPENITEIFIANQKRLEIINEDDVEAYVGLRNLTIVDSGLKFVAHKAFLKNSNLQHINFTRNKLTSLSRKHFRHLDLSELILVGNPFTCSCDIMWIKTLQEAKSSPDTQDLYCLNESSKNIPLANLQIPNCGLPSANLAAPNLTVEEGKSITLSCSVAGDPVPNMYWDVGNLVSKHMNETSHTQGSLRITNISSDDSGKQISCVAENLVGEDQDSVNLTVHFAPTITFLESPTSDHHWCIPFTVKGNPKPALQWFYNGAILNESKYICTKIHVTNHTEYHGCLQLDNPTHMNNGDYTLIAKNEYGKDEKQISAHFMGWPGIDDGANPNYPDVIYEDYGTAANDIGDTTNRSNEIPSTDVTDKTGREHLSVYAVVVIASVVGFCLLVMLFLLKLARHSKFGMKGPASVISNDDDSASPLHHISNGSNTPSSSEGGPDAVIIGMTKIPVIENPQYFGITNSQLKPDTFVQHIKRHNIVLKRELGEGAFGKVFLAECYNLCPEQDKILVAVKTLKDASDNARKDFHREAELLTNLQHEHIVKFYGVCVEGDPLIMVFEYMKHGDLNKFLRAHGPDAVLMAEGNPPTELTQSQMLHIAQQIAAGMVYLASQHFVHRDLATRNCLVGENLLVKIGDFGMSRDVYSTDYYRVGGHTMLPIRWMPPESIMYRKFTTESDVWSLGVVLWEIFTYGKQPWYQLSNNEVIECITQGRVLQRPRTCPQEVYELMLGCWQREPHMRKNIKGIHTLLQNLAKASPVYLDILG

With `O=C(NC(NC(=S)Nc1ccc(F)c([N+](=O)[O-])c1)C(Cl)(Cl)Cl)C(c1ccccc1)c1ccccc1` (configuration not stated), the residual activity amounted to 87% in test [1]; 103% in test [2]; 101% in test [3]; 102% in test [4]; 62% in test [5]; 82% in [6]. For the same compound, the residual activity in [7] stood at 87%; in test [8] it was 52%; in [9], 91%; in test [10], 89%; in test [11], 82%; in test [12], 76%. Further, the residual activity in test [13] was 96%; in test [14] it was 97%; in [15], 98%; in test [16] it was 95%.

Regarding `Nc1ncnc2c1c(-c1ccc(Oc3ccccc3)cc1)cn2C1CCCC1`, the residual activity in test [1] came out at 94%; in [2], 86%; in test [3], 93%; in test [17], 12%; in test [6] it was 3%; in [7], 26%. Further, the residual activity is -1% in test [8]; 44% in test [9]; -9% in [10]; 18% in test [11]; 1% in test [12]; 98% in [13]. Further, the residual activity in test [15] was 45%; in [18], 85% (inactive); in test [16] it was 72%; in test [19] it was 103% (inactive).

`CC(C)(C)c1nc2c3ccc(F)cc3c3c(=O)[nH]ccc3c2[nH]1`: the residual activity in test [1] came to 42%; in test [2] it was 60%; in test [17], 78%; in test [6], 64%; in test [7] it was 3%; in test [8] it was 6%. Also, the residual activity was 71% in test [9]; -2% in [10]; 63% in test [11]; 57% in [12]; 26% in test [13]; 25% in test [20]. The residual activity is 56% in [14] and 13% in test [15].

Regarding `CC(C)c1nn(-c2c(Cl)cccc2Cl)c2nc(Cc3ccc(OCCO)cc3)[nH]c(=O)c12`, the residual activity is 91% in [1]; 94% in test [2]; 79% in test [3]; 90% in [4]; 85% in [5]; 86% in test [6]. Further, the residual activity in [7] amounted to 87%; in test [8], 74%; in test [10] it was 79%; in test [11], 96%; in [12] it was 99%; in test [13], 81%. The residual activity in [20] was 49%; in test [14], 84%; in [15], 45%; in test [18] it was 100% (inactive); in test [16], 96%; in test [19] it was 108% (inactive).

Consider `CCCCc1c(-c2ccc(OC)cc2)[nH]c2nccnc12`, for which the residual activity came to 63% in test [1]; 81% in test [2]; 51% in test [4]; 11% in test [5]; 105% in test [17]; 82% in [6]. Further, the residual activity turned out to be 61% in test [7]; 57% in [8]; 70% in test [9]; 76% in test [10]; 53% in test [11]; 55% in [12]. Besides, the residual activity in [14] was 68%; in [15] it was 69%; in test [18] it was 105% (inactive); in [16] it was 100%; in test [19], 105% (inactive).

In the case of `CCCCc1c(-c2ccc(O)cc2)[nH]c2nccnc12`, the residual activity in [1] amounted to 58%; in test [2] it was 59%; in test [3] it was 85%; in test [7] it was 61%; in [8], 12%; in test [9] it was 67%. In addition, the residual activity is 45% in test [10]; 87% in test [13]; 93% in test [20]; 73% in test [14]; 31% in [15].
